# Measured values taken from PubChem BioAssay (EPA / NIEHS).
# Values joined by “and” are separate entries in the source; they are usually repeats but may differ in a detail not shown here. Equal values may be shown once. Where a structure was tested more than once in an assay, its records may differ in their call. Active and inactive are the calls of the source. Rule for the calls: active = hit-call score of the fitted dose curve at least 0.9, where 1 is the maximum; inactive = score below 0.9.
# Columns and labels:
# [1] = BSK_MyoF_SRB: Viability Assessment in the BioMAP Diversity Plus: MyoF Assay (AID 2284267); conditions: primary human lung fibroblasts;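 note: total protein by SRB absorbance in parallel cultures as cytotoxicity measure; cells assessed 24 h after compound addition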
# Procedure, shortened: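 Confluent human lung fibroblasts were exposed to test chemicals for 24 h. Parallel wells were then fixed in 10% TCA, stained with 0.1% sulforhodamine B and measured at 560 nm. DMSO served as baseline for curve fitting.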
# [2] = read-out: Matrix Metallopeptidase 1 (MMP1), MMP1 (gene 4312); assay: BSK_MyoF_MMP1: BioMAP Diversity Plus: MyoF Assay for Matrix Metallopeptidase 1 (MMP1) Biomarker Activity (AID 2284268); conditions: primary human lung fibroblasts
# Procedure, shortened: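 Human lung fibroblasts (MyoF system) exposed to chemical for 24 h in 96-well format; MMP1 biomarker quantified by ELISA, with activity fitted in the positive direction relative to DMSO baseline.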
# [3] = read-out: TIMP metallopeptidase inhibitor 1 (TIMP1), TIMP1 (gene 7076); assay: BSK_MyoF_TIMP1: BioMAP Diversity Plus: MyoF Assay for TIMP metallopeptidase inhibitor 1 (TIMP1) Biomarker Activity (AID 2284269); conditions: primary human lung fibroblasts
# Procedure, shortened: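 ELISA read-out of TIMP-1 from primary human lung fibroblast cultures 24 h after compound dosing; gain of signal relative to DMSO vehicle baseline defines activity.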
# [4] = read-out: Matrix Metallopeptidase 1 (MMP1), MMP1 (gene 4312); assay: BSK_BF4T_MMP1: BioMAP Diversity Plus: BF4T Assay for Matrix Metallopeptidase 1 (MMP1) Biomarker Activity (AID 2284270); conditions: primary human bronchial epithelial cells with fibroblasts
# Procedure, shortened: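 MMP-1 quantified by ELISA in primary human bronchial epithelial/dermal fibroblast co-cultures, 24 hours post-dosing, with DMSO as baseline; parallel sulforhodamine B staining (560 nm) tracks overt cytotoxicity.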
# [5] = read-out: Matrix Metallopeptidase 3 (MMP3), MMP3 (gene 4314); assay: BSK_BF4T_MMP3: BioMAP Diversity Plus: BF4T Assay for Matrix Metallopeptidase 3 (MMP3) Biomarker Activity (AID 2284271); conditions: primary human bronchial epithelial cells with fibroblasts
# Procedure, shortened: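 MMP-3 level read by ELISA after 24 h chemical exposure of bronchial epithelial cell/dermal fibroblast co-cultures, fitted upward relative to DMSO. Parallel cultures stained with 0.1% SRB after TCA fixation gauge overt cytotoxicity.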
# [6] = read-out: Tissue plasminogen activator (tPA), PLAT (gene 5327); assay: BSK_BF4T_tPA: BioMAP Diversity Plus: BF4T Assay for Tissue plasminogen activator (tPA) Biomarker Activity (AID 2284272); conditions: primary human bronchial epithelial cells with fibroblasts
# Procedure, shortened: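 tPA level quantified by ELISA at 24 h post-treatment in bronchial epithelial/dermal fibroblast co-cultures, gain of signal scored against DMSO baseline. Parallel cultures stained with 0.1% SRB (560 nm) to flag overt cytotoxicity.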
# [7] = read-out: Plasminogen Activator Inhibitor-1 (PAI1), SERPINE1 (gene 5054); assay: BSK_BF4T_PAI1: BioMAP Diversity Plus: BF4T Assay for Plasminogen Activator Inhibitor-1 (PAI1) Biomarker Activity (AID 2284273); conditions: primary human bronchial epithelial cells with fibroblasts
# Procedure, shortened: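 PAI-1 levels quantified by ELISA 24 h post-dosing in bronchial epithelial cell plus dermal fibroblast cultures. Signal gain referenced to DMSO baseline. Sulforhodamine B total-protein staining of parallel wells checked cytotoxicity.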
# [8] = BSK_BF4T_SRB: Viability Assessment in the BioMAP Diversity Plus: BF4T Assay (AID 2284274); conditions: primary human bronchial epithelial cells with fibroblasts
# Procedure, shortened: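 Cytotoxicity measured as total protein: cells fixed with 10% TCA, stained with 0.1% SRB, read at 560 nm. Bronchial epithelial/dermal fibroblast co-culture, 24 h after dosing, with positive-direction fitting relative to DMSO.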
# [9] = read-out: urokinase Plasminogen Activator (uPA), PLAU (gene 5328); assay: BSK_BF4T_uPA: BioMAP Diversity Plus: BF4T Assay for urokinase Plasminogen Activator (uPA) Biomarker Activity (AID 2284275); conditions: primary human bronchial epithelial cells with fibroblasts
# Procedure, shortened: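 uPA levels measured by ELISA at 24 hours in BF4T cultures (bronchial epithelial cells plus dermal fibroblasts) and compared with DMSO; cytotoxicity tracked in parallel cultures by sulforhodamine B staining.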
# [10] = read-out: Matrix Metallopeptidase 9 (MMP9), MMP9 (gene 4318); assay: BSK_BF4T_MMP9: BioMAP Diversity Plus: BF4T Assay for Matrix Metallopeptidase 9 (MMP9) Biomarker Activity (AID 2284276); conditions: primary human bronchial epithelial cells with fibroblasts
# Procedure, shortened: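 MMP-9 levels were measured by ELISA after 24 h exposure of bronchial epithelial cell/dermal fibroblast co-cultures, with DMSO as baseline. Parallel cultures were stained with 0.1% SRB after TCA fixation, read at 560 nm, to flag overt cytotoxicity.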
# [11] = read-out: Interleukin-8 (IL8), CXCL8 (gene 3576); assay: BSK_IMphg_IL8: BioMAP Diversity Plus: IMphg Assay for Interleukin-8 (IL8) Biomarker Activity (AID 2284277); conditions: primary human endothelial cells with macrophages
# Procedure, shortened: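 IL-8 levels were measured by ELISA 24 h after dosing in primary human venular endothelial cell–macrophage cultures, referenced to DMSO; parallel SRB staining monitored overt cytotoxicity.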
# [12] = read-out: Intercellular Adhesion Molecule 1 (ICAM1), ICAM1 (gene 3383); assay: BSK_BE3C_ICAM1: BioMAP Diversity Plus: BE3C Assay for Intercellular Adhesion Molecule 1 (ICAM1) Biomarker Activity (AID 2284278); conditions: primary human bronchial epithelial cells;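 for outcome: cell-surface ICAM-1 protein level quantified by ELISA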
# Procedure, shortened: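 Here, ICAM-1 levels on confluent human bronchial epithelial primary cells are read by ELISA at 24 h after chemical dosing. Parallel SRB staining (0.1% after 10% TCA fixation, 560 nm) checks cytotoxicity.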
# [13] = read-out: Interferon-inducible T-cell alpha chemoattractant (ITAC), CXCL11 (gene 6373); assay: BSK_BE3C_ITAC: BioMAP Diversity Plus: BE3C Assay for Interferon-inducible T-cell alpha chemoattractant (ITAC) Biomarker Activity (AID 2284279); conditions: primary human bronchial epithelial cells
# Procedure, shortened: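 ELISA read-out of I-TAC after 24 h chemical dosing of human lung primary bronchial epithelial cells; gain-of-signal fit vs DMSO baseline. Parallel SRB total-protein staining (0.1% SRB, 10% TCA fixation, 560 nm) assessed cytotoxicity.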
# [14] = read-out: Interleukin-8 (IL8), CXCL8 (gene 3576); assay: BSK_BE3C_IL8: BioMAP Diversity Plus: BE3C Assay for Interleukin-8 (IL8) Biomarker Activity (AID 2284280); conditions: primary human bronchial epithelial cells
# Procedure, shortened: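 Measured at 24 h after treatment, IL-8 from human primary bronchial epithelial cells is determined by ELISA, and the response is modelled as increasing relative to DMSO negative control.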
# [15] = read-out: Epidermal growth factor receptor (EGFR), EGFR (gene 1956); assay: BSK_BE3C_EGFR: BioMAP Diversity Plus: BE3C Assay for Epidermal growth factor receptor (EGFR) Biomarker Activity (AID 2284281); conditions: primary human bronchial epithelial cells
# Procedure, shortened: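 Measured 24 h after dosing in primary human bronchial epithelial cultures, EGFR was read by ELISA; gain of signal over DMSO control defined activity.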
# KRT18 (gene 3875) = assay: BSK_BE3C_Keratin818: BioMAP Diversity Plus: BE3C Assay for Keratin 818 Biomarker Activity (AID 2284282); conditions: primary human bronchial epithelial cells
# Procedure, shortened: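 Keratin 8/18 levels, detected by ELISA, served as the endpoint after 24 h chemical exposure of primary human bronchial epithelial cells. Gain of signal relative to DMSO negative control defined activity.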
# [16] = read-out: Matrix Metallopeptidase 9 (MMP9), MMP9 (gene 4318); assay: BSK_BE3C_MMP9: BioMAP Diversity Plus: BE3C Assay for Matrix Metallopeptidase 9 (MMP9) Biomarker Activity (AID 2284283); conditions: primary human bronchial epithelial cells
# Procedure, shortened: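 MMP9 is measured by ELISA after a 24 h compound exposure of primary human bronchial epithelial cultures. Parallel SRB staining gives overt cytotoxicity. Values fitted in the positive direction against DMSO.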
# [17] = read-out: Plasminogen activator inhibitor-1 (PAI1), SERPINE1 (gene 5054); assay: BSK_CASM3C_PAI1: BioMAP Diversity Plus: CASM3C Assay for Plasminogen activator inhibitor-1 (PAI1) Biomarker Activity (AID 2284284); conditions: primary human coronary artery smooth muscle cells
# [18] = read-out: Monocyte Chemoattractant Protein-1 (MCP1), CCL2 (gene 6347); assay: BSK_hDFCGF_MCP1: BioMAP Diversity Plus: hDFCGF Assay for Monocyte Chemoattractant Protein-1 (MCP1) Biomarker Activity (AID 2284285); conditions: primary human foreskin fibroblasts
# Procedure, shortened: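 MCP-1 ELISA readout was taken 24 hours after dosing primary human dermal fibroblasts in the hDFCGF system, with DMSO as baseline. Parallel sulforhodamine B staining of total protein tracked overt cytotoxicity.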
# [19] = read-out: Vascular cell adhesion molecule 1 (VCAM1), VCAM1 (gene 7412); assay: BSK_IMphg_VCAM1: BioMAP Diversity Plus: IMphg Assay for Vascular cell adhesion molecule 1 (VCAM1) Biomarker Activity (AID 2284286); conditions: primary human endothelial cells with macrophages
# Procedure, shortened: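 ELISA read-out of VCAM-1 on venular endothelial cell/macrophage co-cultures at 24 h post-treatment, with DMSO as baseline and positive-direction fitting. Parallel sulforhodamine B total-protein staining (560 nm) served as the overt cytotoxicity measure.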
structure (smiles),measurement,setting,value
ClC1C(Cl)C(Cl)C(Cl)C(Cl)C1Cl (stereo unspecified),AC50,[1],18.6 µM (active) and 726 nM (active)
same,outcome,[1],inactive
same,AC50,[2],8.25 µM (active) and 6.92 µM (active) and 292 nM (active)
same,outcome,[3],inactive
O=S(=O)(O)C(F)(F)C(F)(F)C(F)(F)C(F)(F)C(F)(F)C(F)(F)C(F)(F)C(F)(F)F,outcome,[1],inactive
same,outcome,[2],inactive
same,outcome,[3],inactive
same,outcome,[4],inactive
same,AC50,[5],14.7 µM (active)
same,outcome,[5],inactive
same,outcome,[6],inactive
same,outcome,[7],inactive
same,outcome,[8],inactive
same,outcome,[9],inactive
same,AC50,[10],17.1 µM (active)
same,outcome,[10],inactive
same,outcome,[11],inactive
same,AC50,[12],49.3 µM (active) and 53.4 µM (active)
same,outcome,[12],inactive
same,AC50,[13],40.8 µM (active) [middle of 4 runs]
same,AC50,[14],30 µM (active) and 7.03 µM (active) and 2.79 µM (active)
same,outcome,[14],inactive
same,AC50,[15],16.5 µM (active) and 11.6 µM (active) and 13.2 µM (active)
same,outcome,[15],inactive
same,outcome,KRT18 (gene 3875),inactive
same,AC50,[16],17.7 µM (active) [middle of 4 runs]
same,outcome,[17],inactive
same,outcome,[18],inactive
same,outcome,[19],inactive
O=C(O)C(F)(F)C(F)(F)C(F)(F)C(F)(F)C(F)(F)C(F)(F)C(F)(F)F,outcome,[1],inactive
same,outcome,[2],inactive
same,outcome,[3],inactive
same,outcome,[4],inactive
same,outcome,[5],inactive
same,AC50,[6],30 µM (active) and 1.85 µM (active)
same,outcome,[6],inactive
same,outcome,[7],inactive
same,outcome,[8],inactive
same,outcome,[9],inactive
same,outcome,[10],inactive
same,AC50,[11],20.5 µM (active) and 20.3 µM (active) and 25.2 µM (active)
same,outcome,[11],inactive
same,outcome,[12],inactive
same,outcome,[13],inactive
same,outcome,[14],inactive
same,outcome,[15],inactive
same,outcome,KRT18 (gene 3875),inactive
same,outcome,[16],inactive
same,outcome,[17],inactive
same,outcome,[18],inactive
same,outcome,[19],inactive
